Screening data deposited in PubChem by National Center for Advancing Translational Sciences (NCATS).
Sampled rows, rich in hits. Any-hit rate of the full collection: about 0.64%.
BLM helicase inh: blocks DNA unwinding by human BLM helicase; Potency, µM (top dose mostly 56.1 µM), usual class: inhibitors; recombinant BLM DNA unwinding, fluorescence dequenching; hit rate 0.2% among 350,000; P54132; also: nearly all actives have a fitted effect of over 35% in size
TRb SRC2 PPI: TRbeta-SRC2 interaction inhibition. Potency, µM (doses to about 106 µM), usual class: inhibitors. P10828. hit rate 0.065% among 280,000. AID 1469. TRbeta-SRC2 peptide binding, fluorescence polarization; receptor liganded with 1 µM T3; also: nearly all actives have a fitted effect of over 50% in size
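Compounds were added to 0.6 uM TRb ligand-binding domain and 20 nM Texas Red-labeled SRC2 peptide in Tris buffer containing 1 uM T3, incubated 5 hr at ambient temperature, then read by fluorescence polarization.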
TexasRed fluor: Texas Red fluorescence interference in TRb-SRC2 counter-screen. TRb/SRC2 Texas Red total fluorescence interference. Potency, µM (top dose mostly 106 µM). hit rate 0.29% among 280,000. AID 1479; active = well fitted curve in either direction with a large enough effect; inconclusive = small, poorly fitted or top-dose-only effect
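Human TRβ ligand-binding domain (0.6 uM) and Texas Red SRC2 peptide (20 nM) in Tris buffer with 1 uM T3 and 5% DMSO were incubated with pinned compound for 5 hr at ambient temperature. Total fluorescence was computed as S + 2P (555/632 nm).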
RECQ1 inh: blocks DNA unwinding by human RECQ1; RECQ1 DNA unwinding, red fluorescence kinetic read; Potency, µM (doses to about 57.3 µM), most hits filed as inhibitors; hit rate 0.54% among 240,000; AID 2549; also: nearly all actives have a fitted effect of over 30% in size
Target sequence (P46063 whole entry, looked up): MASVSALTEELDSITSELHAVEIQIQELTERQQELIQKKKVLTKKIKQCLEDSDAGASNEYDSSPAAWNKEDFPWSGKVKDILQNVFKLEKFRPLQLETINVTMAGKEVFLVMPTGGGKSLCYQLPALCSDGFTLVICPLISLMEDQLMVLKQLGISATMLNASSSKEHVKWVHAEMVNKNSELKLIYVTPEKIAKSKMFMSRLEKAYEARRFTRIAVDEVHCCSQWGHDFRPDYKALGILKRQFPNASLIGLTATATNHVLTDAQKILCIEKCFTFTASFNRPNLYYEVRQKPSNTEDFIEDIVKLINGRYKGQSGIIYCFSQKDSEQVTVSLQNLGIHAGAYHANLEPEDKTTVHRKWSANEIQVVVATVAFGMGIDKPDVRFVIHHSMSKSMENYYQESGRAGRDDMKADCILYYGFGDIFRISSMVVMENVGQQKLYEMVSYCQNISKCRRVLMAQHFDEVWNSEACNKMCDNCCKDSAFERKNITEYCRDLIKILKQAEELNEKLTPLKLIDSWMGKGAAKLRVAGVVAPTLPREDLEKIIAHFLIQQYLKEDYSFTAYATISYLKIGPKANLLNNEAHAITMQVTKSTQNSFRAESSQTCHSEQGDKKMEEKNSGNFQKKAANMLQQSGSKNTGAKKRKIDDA
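50 nM RECQ1T1 preincubated 15 min with compound in Tris pH 8.0 buffer with MgCl2, DTT, Tween-20 and 2.5 ug/ml poly(dI-dC); started with 200 nM TAMRA/BHQ-2 forked duplex and 2 mM ATP. Unwinding read as fluorescence (525/598 nm), two reads 2 h apart.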
Numbers stand for hits; i = inactive; ? = inconclusive; nt = no result given; [ ] = dose if it differs, or a comment. Unless noted, calls follow the shape of the dose curve; as a rule, active = well fitted curve in the direction sought with a large enough effect; inconclusive = small, poorly fitted or top-dose-only effect, or another doubt; inactive = no such curve, though single readings can be large; an effect the other way counts as inactive or inconclusive.

SMILES | BLM helicase inh | TRb SRC2 PPI | TexasRed fluor | RECQ1 inh
CC1(C)CN(c2ccc(Br)cc2Br)C1=O | i | i | i | i
[N-]=C=C1C(=S)NC(=O)[C@H]([n+]2ccccc2)[C@H]1c1ccc(Cl)cc1 | i | i | i | 32µM
CCCc1c(C)[nH]c2ccc(C(=O)O)cc2c1=S | i | i | i | 14µM
CCn1nc([N+](=O)[O-])c2c(-c3nc4ccccc4o3)c(N)n(CCCOC)c2c1=O | 10µM | i | i | i
COc1ccc(C(=O)NCC(c2cccnc2)N2CCc3ccccc32)cc1OC (centres undefined) | i | i | i | nt
O=C(CSc1nnc(SCc2ccccc2)s1)N/N=C/C=C\c1ccco1 | 18µM | i | i | 25µM
C1CCC2(CCCCO2)OC1 | nt | i | i | nt
O=C(/C=C/Nc1ccccc1)c1ccccc1 | i | i | i | i
COc1ccc(-c2cc(=O)oc3c(O)c(O)ccc23)cc1 | 10µM | nt | nt | nt
CN(C)c1ccc(N/C=C/C(=O)C(C)(C)C)cc1 | i | 45µM | ? | i
COc1ccccc1C(=O)Nc1c(C(=O)NC(C)(C)C)oc2ccccc12 | i | i | i | nt
COc1ccc(-c2nnc(Nc3ccc(CC(N)=O)cc3)c3ccccc23)cc1 | i | ? | 35µM[quencher] | i
O=C(CCSCc1ccccc1Cl)N1CCN(c2ccc(F)cc2)CC1 | i | i | i | nt
Cn1cccc1CC(=O)N/N=C/C=C/c1ccco1 | 25µM | i | i | i
CCCCCCCCCCCCCCCCCC(N)=O | nt | i | i | nt
CC(N=Cc1cc([N+](=O)[O-])ccc1O)c1ccccc1 (centres undefined) | i | i | i | i
CCCCCOC(=O)CCN1C(=O)/C(=C2\SC(=S)N(CCC(=O)OCCCCC)C2=O)SC1=S | i | i | i | 1.6µM
COc1cccc(/C=N/Nc2ncnc3c2[nH]c2ccc(C)cc23)c1OC | 14µM | i | i | i
O=C=NCCCCCCN=C=O | nt | i | i | nt
CC1Cc2cc(S(=O)(=O)NCc3ccc(N(C)C)cc3)ccc2N1C(=O)C1CCC1 (centres undefined) | i | i | 22µM[quencher] | nt
Cc1ccc(C(=O)N2CCC(c3c[nH]c4ccccc34)(c3c[nH]c4ccccc34)CC2)cc1 | i | i | i | nt
COc1ccc(OC)c(Nc2nc(NCc3ccco3)c3ccccc3n2)c1 | 28µM | nt | nt | nt
N#CC(C#N)=C1C=C2C=C(N3CCCCCC3)CCC2CC1 (centres undefined) | 13µM | i | i | 28µM
CCCCOC(=O)CCN1C(=O)/C(=C2\SC(=S)N(CCC(=O)OCCCC)C2=O)SC1=S | i | i | i | i
O=C(NCC(c1cccnc1)N1CCc2ccccc2C1)C(=O)Nc1ccc(F)cc1F (centres undefined) | i | ? | 2.8µM[quencher] | nt
SMILES | BLM helicase inh | TRb SRC2 PPI | TexasRed fluor | RECQ1 inh
CCc1ccc2oc(C(=O)NCC(c3ccc(Cl)cc3)N3CCOCC3)c(C)c2c1 (centres undefined) | i | i | i | nt
Cc1cc(C)c2c(CC(=O)NCCc3ccccc3)coc2c1 | i | i | i | i
Cc1ccc(CNC(=O)Cc2coc3cc(C)cc(C)c23)cc1 | i | ? | 4.5µM[quencher] | nt
CC(C)c1ccc(-c2noc(SCC(=O)N3CCCCC3)n2)cc1 | i | i | i | nt
COc1ccc(C(=O)Nc2ccc(N3CCOCC3)c(C(F)(F)F)c2)cc1OC | i | i | 11µM[quencher] | nt
Cc1c(O)cc2c(c1O)C(=O)CC(c1ccc(O)cc1)O2 (centres undefined) | i | i | i | 25µM
COC(=O)c1ccc(=O)c2nc3/c(=C/O)c(O)cc(=O)c3[nH]c12 | 18µM | ? | 25µM[quencher] | ?
CCOC(=O)c1cnn(-c2ccc(C(=O)Nc3cccc(C(C)=O)c3)cc2)c1N | i | i | i | nt
Cc1cc(O)c(C=O)c2c1C(=O)Oc1c(CO)c(O)c3c(c1O2)C(O)OC3=O (centres undefined) | i | ? | 11µM[quencher] | 4µM
C(=N\Nc1nc(Nc2ccccc2)nc(N2CCOCC2)n1)/c1c[nH]c2ccccc12 | i | i | i | i
CC(C)c1ccc(C(C)C)cc1 | nt | i | i | nt
CCN(CCN(C)C)C(=O)c1ccc2c(c1NCCO)C(=O)c1ccccc1C2=O | 18µM | i | i | i
CCCCCCCCOC(=O)c1cc(O)c(O)c(O)c1 | nt | i | i | nt
Cc1cc(O)c(C=O)c2c1C(=O)Oc1c(COC(=O)/C=C/C(=O)O)c(O)c(C(=O)O)c(C)c1O2 | i | ? | 7.1µM[quencher] | 4µM
COc1ccccc1-c1cc(C(=O)Nc2c(C)nn(Cc3ccc(Cl)cc3)c2C)no1 | i | i | i | nt
O=C(NCC(c1cccnc1)N1CCc2ccccc21)c1ccc(F)cc1 (centres undefined) | i | ? | 0.079µM[quencher] | nt
